The panel holds about 83,000 compounds, 20% with a hit somewhere; the sample as a whole holds those more often.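 In brief: 96-well plates, 48 h treatment, single concentration, percent growth endpoint.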 The source made the active and inactive calls. The calls were made as follows: active = growth percent below 10; inactive = the rest.

For this assay, the system named is HL-60(TB) leukemia. Description: NCI-60 one-dose screen, 48 h (100 = growth as untreated, 0 = no growth, -100 = all killed). The conditions noted are these: 10 µM unless noted.
`CN(C)CCNC(=O)c1cccn2c(=O)c3cc4ccccc4cc3nc12`: the growth was -38.5% (active). With `ClCCOCCn1cnc2c(Cl)nc(Cl)nc21` the figure was 40.9% (inactive); with `O=C1/C(=C\c2ccc(Cl)cc2)CN(C(=S)Nc2ccccc2)C/C1=C\c1ccc(Cl)cc1`, -15.4% (active); with `CS(=O)(=O)Nc1cc(-c2ccc3ncc(C#N)c(Nc4ccc(F)c(Cl)c4)c3c2)cnc1Cl`, 0.119% (active). Under `COc1ccc(C(=O)c2cc3c(N)c(C(=O)Nc4ccc(C)cc4)sc3nc2C)cc1` stands 7.74% (active). For `COc1ccc(C/C(C)=C(/c2ccc(OCCCN(C)C)cc2)c2ccc(OC(C)=O)cc2)cc1`, the growth was 70.8% (inactive).

`Nc1n[nH]c2cccc(C#Cc3cccc(NC(=O)c4cc(N5CCOCC5)cc(C(F)(F)F)c4)c3)c12`: the growth was 10.6% (inactive). With `CCOc1cc(/C=C/C(=O)CC(=O)/C=C/c2ccc(OC(=O)CNCCN(CC)CC)c(OCC)c2)ccc1OC(=O)CNCCN(CC)CC` the figure was -30.5% (active).

Turning to `COc1ccc(-c2n[nH]c(=O)c3nc(NC(=S)Nc4ccc(Oc5ccccc5)cc4)sc23)cc1`, the growth is 92.9% (inactive). With `CC(C)c1ncc([N+](=O)[O-])n1C` the figure was 118% (inactive); with `C[C@H]1[C@H](C)CC[C@]2(C(=O)OCCCC[P+](c3ccccc3)(c3ccccc3)c3ccccc3)CC[C@]3(C)C(=CC[C@@H]4[C@@]5(C)CC[C@H](OC(=O)C(Cl)Cl)C(C)(C)[C@@H]5CC[C@]43C)[C@H]12`, -54.3% (active).

For the molecule `COc1ccc(C2=CN3CC=CCC3CC2=O)cc1` (centres undefined), the growth is 110% (inactive). Take `CN(C(=O)c1ccccc1)N(C)C(=O)c1ccccc1`: the growth is 92.8% (inactive).

Turning to `O=c1c2c3c(sc2n2c(-c4cc(-c5ccccc5)no4)nnc2n1Cc1ccccc1)CCCC3`, the growth was 72.8% (inactive). For the molecule `COc1ccc(/C=C/C(=O)c2ccc(NC(=O)CN3CCN(c4cc5c(cc4F)c(=O)c(C(=O)O)cn5C4CC4)CC3)cc2)cc1`, the growth is 123% (inactive).

Take `CC(C)CCOc1ccc(-c2n[nH]c(C(F)(F)F)c2-c2cncc(C#N)c2)c(O)c1`: the growth was 3.64% (active). Take `CC(CN)[C@@H]1CC[C@]2(CO)CC[C@]3(C)[C@H](CC[C@@H]4[C@@]5(C)CCC(N)C(C)(C)[C@@H]5CC[C@]43C)[C@@H]12` (some centres undefined): the growth is 31.5% (inactive).

In the case of `O=C(Nc1ccc(CN2CCOCC2)cc1)c1[nH]ncc1Nc1ncnc2sccc12`, the growth was -22% (active). Under `Nc1c(C(=O)NC2CCCCC2)sc2nc3c(cc12)C(=O)CCC3` stands 95.2% (inactive); under `Cc1cccc(CN(Nc2ccccc2)c2ccccc2)n1`, 91.9% (inactive). With `CCN(CC)CCCN1C(=O)c2c(c(C)c3c(oc4ccc(O)cc43)c2C)C1=O` the figure was -5.12% (active); with `COc1cc(-c2nc(C(=O)NCC(=O)O)nn2-c2ccc(Cl)cc2)cc(OC)c1OC`, 101% (inactive). Under `S=C=Nc1ccc(N2CCOCC2)cc1` stands 103% (inactive); under `Cc1ccc(-c2nc(C(Cl)Cl)nc3cc(C)nn23)cc1`, -1.36% (active).

(Values after PubChem BioAssay (NCI).)
